TRb SRC2 PPI: disrupts binding of human TR beta to SRC2. actives 0.065% (n = 280,000). P10828. AID 1469. TRbeta-SRC2 peptide binding, fluorescence polarization; receptor liganded with 1 µM T3. Potency, µM (titrated, usually from 106 µM), for the others: at the top dose activity change, negative = inhibition, actives largely listed as inhibitors;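 further: plate controls were bound peptide for no effect and peptide without receptor for full effect; nearly all actives have a fitted effect of over 50% in size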
Target sequence (P10828 whole entry, looked up): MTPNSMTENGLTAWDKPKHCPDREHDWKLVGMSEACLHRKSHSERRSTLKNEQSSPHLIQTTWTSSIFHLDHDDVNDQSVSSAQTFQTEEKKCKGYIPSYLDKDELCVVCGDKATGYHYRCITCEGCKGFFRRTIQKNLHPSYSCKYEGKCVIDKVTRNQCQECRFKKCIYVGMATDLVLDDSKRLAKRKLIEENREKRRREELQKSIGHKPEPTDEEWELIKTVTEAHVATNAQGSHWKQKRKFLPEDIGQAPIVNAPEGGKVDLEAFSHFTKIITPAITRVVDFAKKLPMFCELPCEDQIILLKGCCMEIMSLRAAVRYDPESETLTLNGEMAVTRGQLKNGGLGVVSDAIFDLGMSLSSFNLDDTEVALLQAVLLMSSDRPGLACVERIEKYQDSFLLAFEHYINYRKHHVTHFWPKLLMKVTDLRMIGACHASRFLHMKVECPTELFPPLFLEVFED
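Each compound concentration gave % activity, normalized to unbound and bound Texas Red SRC2 controls, from polarization read after 5 hr ambient incubation with T3-loaded human TRb LBD.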
KDM4E inh: inhibitors of human JMJD2E histone demethylase; JMJD2E catalytic domain, FDH-coupled NADH fluorescence (FDH is formaldehyde dehydrogenase); Potency, µM (top dose mostly 57.1 µM), for inactives: top-dose activity change, negative = inhibition, usual class: inhibitors; actives 1.6% (n = 230,000); active means well fitted inhibition curve with a large enough effect, not every such curve was filed as active; inconclusive means small, poorly fitted or top-dose-only effect, or another doubt; inactive means no such curve, though single readings can be large or run the other way;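 further: 0% = wells with enzyme and -100% = buffer wells without enzyme; nearly all actives have a fitted effect of over 50% in size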
Tau FP inhib: tau fibrillization inhibition (FP); P10636; Potency, µM (top dose mostly 57.7 µM), inactives show top-dose activity, negative = inhibition, actives largely listed as inhibitors; K18 P301L tau heparin fibrillization, Alexa594 FP, 6 h; actives 0.39% (n = 280,000); further: nearly all actives have a fitted effect of over 55% in size
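Heparin (20 uM) drove fibril formation of recombinant tau K18 P301L, 15 uM unlabeled with 0.24 uM Alexa 594 label, for 6 hr at 37 C in 100 mM sodium acetate pH 7. Fluorescence polarization (555/632 nm) read 1 hr after 30 uM ThT.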
TexasRed fluor: counter-screen for TRb-SRC2 inhibitors: fluorescence interference. TRb/SRC2 Texas Red total fluorescence interference. Potency, µM (top dose mostly 106 µM), for the others: top-dose fluorescence change, negative = quenching. actives 0.29% (n = 280,000); active means well fitted curve in either direction with a large enough effect; inconclusive means small, poorly fitted or top-dose-only effect
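Human TRb ligand-binding domain at 0.6 uM with 20 nM Texas Red SRC2 peptide in Tris buffer containing 1 uM T3 and 5% DMSO, incubated with compound 5 h at ambient temperature. Total fluorescence (555/632 nm) calculated as parallel + 2 × perpendicular.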
Tau fluor counter: counter-screen for tau fibril formation inhibitors. actives 0.93% (n = 280,000). Potency, µM (titrated, usually from 57.7 µM), inactives show at the highest dose activity change, negative = decrease. AID 1463. tau K18 P301L Alexa594 fluorescence, heparin fibrillization; further: nearly all actives have a fitted effect of over 55% in size
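Human K18 P301L tau (15 uM unlabeled plus 0.24 uM Alexa 594-labeled, final) in 100 mM sodium acetate pH 7 was mixed with compound and 20 uM heparin and incubated 6 hr at 37 C.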
Tau fibril ThT: tau fibrillization inhibition (ThT binding); P10636; recombinant tau K18 P301L (four-repeat tau fragment), heparin-induced fibrillization, ThT fluorescence; Potency, µM (top dose mostly 57.4 µM), for inactives: at the top dose activity, negative = inhibition, most hits filed as inhibitors; actives 2.1% (n = 270,000); AID 1460; further: nearly all actives have a fitted effect of over 55% in size
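Heparin-induced fibrillization of the P301L-mutant K18 repeat-domain fragment of human tau was followed by ThT binding in quantitative high-throughput format.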
An asterisk follows results filed as active; ? = inconclusive; / = no result shown; [ ] = another dose, or the depositor's remark. Shown are actives, neighbours in structure and some others; about 3.5% of the full set was active somewhere. Unless noted, the call rests on the fitted dose curve; in most records, active means well fitted curve in the direction sought with a large enough effect; inconclusive means small, poorly fitted or top-dose-only effect, or another doubt; inactive means no such curve, though single readings can be large; an effect the other way counts as inactive or inconclusive. Unless noted, on the % scale 0 is the no-effect control and ±100 the full control effect; potency means the concentration at half of the fitted maximal effect.

SMILES	TRb SRC2 PPI	KDM4E inh	Tau FP inhib	TexasRed fluor	Tau fluor counter	Tau fibril ThT
CCS(=O)(=O)Nc1ccc(-c2cc(-c3ccccc3)c3cc(C)ccc3n2)cc1	-15%[53 µM]	1%	-3%	0.14µM*[quencher]	-1%	2%
COc1ccccc1CNc1ncnc2ccc(-c3cccnc3)cc12	0%	?	-1%	-5%	-18%	1%
CC(C)N1CC2=C(OC(N)=C(C#N)C2c2cccnc2)/C(=C/c2cccnc2)C1 (configuration not stated)	45µM*	?	-13%	45µM*[fluorescent]	5%	?
O=C(Nc1ccc(N2CCCC2)cc1)c1ccc(Br)o1	-10%	-5%	8%	-6%	?	8.9µM*
CCCCNC(=O)Cn1c(=O)n(C)c2ccccc21	6%	6%	-8%	-2%	-4%	-4%
CCOC(=O)N1CCN(Cc2nc3cc(NC(=O)c4ccccc4[N+](=O)[O-])ccc3n2C(C)C)CC1	?	/	0%	8.9µM*[quencher]	-4%	-3%
Cc1ccc(Cl)cc1NC(=O)c1cccc(NC(=O)N2CCSc3ncccc32)c1	7%	/	-9%	-3%	-27%	-12%
Oc1[nH]c2ccc(Br)cc2c1N=NC(=S)NCC1CCCO1 (configuration not stated)	5%	1%	6%	-9%	14µM*[quencher]	16µM*
CC1CCC2(CC1)OCC1(CCC3(COC4(CCC(C)CC4)OC3)C1=O)CO2 (configuration not stated)	5%	4%	-2%	3%	4%	0%
CC(C)CCNC(=O)c1nn(C)c2c1CSc1ccccc1-2	-2%	/	-4%	-1%	0%	2%
O=[N+]([O-])c1ccccc1/C=C\C=N\N1CCN(c2ccccc2)CC1	-3%	-7%	14%	-2%	?	13µM*
CC1C(=O)NN=C1C(=O)N/N=C\c1ccc(O)cc1O (configuration not stated)	0%	22µM*	5%	-4%	-12%	?
CC(C)(C)Sc1ccccc1S(=O)(=O)C(C)(C)C	1%	3%	-7%	0%	-11%	-13%
COc1ccc2oc(/C=C/N(C)C)c(C(=O)c3ccc(Cl)cc3)c2c1	-5%	4%	-14%	2%	-12%	-9%
CCn1c(O)c(N=Nc2ccc3ccccc3n2)c2ccccc21	-2%	-2%	2%	-8%	-18%	4µM*
Cc1nnc(N/N=C/c2ccc(-c3ccc(Br)cc3)o2)n1N	0%	5.6µM*	-15%	-10%	?	7.9µM*
Cc1ccc(NC(=O)C(=O)NCC(c2cccnc2)N2CCOCC2)cc1C (configuration not stated)	-7%	/	7%	-13%	-20%	?
C/C(=N\Nc1ccc([N+](=O)[O-])cc1)c1ccco1	4%	10%	9%	-3%	?	5µM*
C/C=C/C=C/C(=O)[C@@H]1[C@@H]([C@]2(C)OC(=O)C(C)=C2O)[C@H]2/C(=C(O)/C=C/C=C/C)C(=O)[C@]1(C)C(=O)C2(C)O (some centres not stated)	5%	?	?	-2%	-4%	14µM*
Cc1ccc(/C=N/NC(=O)C2CCN(Cc3ccc(F)cc3Cl)CC2)o1	-1%	-5%	-3%	2%	-11%	-5%
COc1cccc(NC(CNS(=O)(=O)c2ccc(Cl)cc2)c2ccccc2)c1 (configuration not stated)	-4%	/	10%	-3%	10µM*[quencher]	-9%
CC(=O)c1ccc(N2CCN(c3ccc(S(=O)(=O)NCCCN(C)C)cc3[N+](=O)[O-])CC2)cc1	-2%	-4%	4%	-3%	-9%	10µM*
CC(/C=C/c1ccco1)=N/NC(=O)c1ccc(C)nc1	-4%	-6%	13%	0%	-20%	/
C(=C/c1nccc2c1[nH]c1ccccc12)/c1ccc2c(c1)OCO2	10%	?	7%	-5%	7.1µM*[quencher]	?
CC(=O)Nc1ccc(NC(=O)Nc2sc3nc4n(c(=O)c3c2C)CCC(C)CC4)cc1 (configuration not stated)	5%	/	-4%	-13%	?	?
